EPAC1 ag: EPAC1 (human) agonism | AID 720707 | Potency, µM (series often up to 154 µM), most hits filed as activators | O95398 | EPAC1 agonist qHTS, biochemical assay; response scale: 100% = response to 6.5 mM cAMP | hit rate 0.073% among 360,000; also: nearly all actives have a fitted effect of over 60% in size
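Multi-concentration qHTS readout: loss of Rap1B-bound BODIPY-GDP fluorescence driven by 100 nM EPAC1 with excess GDP (50 uM), monitored kinetically at room temperature; agonist response expressed relative to 6.5 mM cAMP.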
EPAC2 antagonist: antagonists of human EPAC2. EPAC2 GEF exchange of Rap1B-BODIPY-GDP, fluorescence. Potency, µM (titrated, usually from 114 µM), actives largely listed as inhibitors. hit rate 0.18% among 360,000; also: nearly all actives have a fitted effect of over 45% in size
Target sequence (Q8WZA2 whole entry, looked up): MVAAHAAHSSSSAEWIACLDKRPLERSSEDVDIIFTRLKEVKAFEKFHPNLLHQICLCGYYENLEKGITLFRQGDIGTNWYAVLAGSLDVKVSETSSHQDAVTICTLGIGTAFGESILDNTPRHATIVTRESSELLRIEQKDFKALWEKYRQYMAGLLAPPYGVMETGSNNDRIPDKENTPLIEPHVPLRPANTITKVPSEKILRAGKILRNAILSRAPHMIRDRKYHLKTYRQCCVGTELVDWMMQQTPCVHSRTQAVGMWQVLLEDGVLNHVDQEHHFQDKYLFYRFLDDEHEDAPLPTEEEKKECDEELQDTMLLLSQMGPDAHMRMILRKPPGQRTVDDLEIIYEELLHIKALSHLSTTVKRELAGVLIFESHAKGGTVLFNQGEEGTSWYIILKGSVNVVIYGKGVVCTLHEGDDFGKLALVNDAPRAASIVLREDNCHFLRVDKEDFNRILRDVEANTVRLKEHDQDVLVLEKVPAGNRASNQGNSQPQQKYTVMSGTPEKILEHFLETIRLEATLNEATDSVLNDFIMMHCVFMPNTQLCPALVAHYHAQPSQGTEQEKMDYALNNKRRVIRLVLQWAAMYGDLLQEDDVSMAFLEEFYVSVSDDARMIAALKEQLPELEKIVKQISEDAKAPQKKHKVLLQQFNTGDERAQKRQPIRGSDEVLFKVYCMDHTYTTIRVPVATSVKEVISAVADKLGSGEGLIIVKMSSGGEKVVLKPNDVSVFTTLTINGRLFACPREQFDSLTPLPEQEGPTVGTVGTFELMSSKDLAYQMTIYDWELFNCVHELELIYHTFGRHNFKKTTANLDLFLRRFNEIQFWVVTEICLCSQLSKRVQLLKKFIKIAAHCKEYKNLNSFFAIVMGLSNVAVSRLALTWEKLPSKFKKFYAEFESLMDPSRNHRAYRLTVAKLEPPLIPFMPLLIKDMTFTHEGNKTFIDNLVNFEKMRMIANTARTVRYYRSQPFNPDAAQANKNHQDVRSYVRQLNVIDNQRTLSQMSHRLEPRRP
USP1 inh: blocks the human USP1/UAF1 deubiquitinase complex; O94782; recombinant USP1/UAF1, Ub-Rhodamine cleavage fluorescence; Potency, µM (highest dose often 57.1 µM), usual class: inhibitors; hit rate 0.23% among 390,000; also: nearly all actives have a fitted effect of over 60% in size
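1 nM enzyme complex + cpd, 15 min RT; start with Ub-Rho 150nM final; kinetic fluorescence ex 480/em 540, 6 reads q60 s. Buffer 50mM HEPES pH 7.8, 0.5mM EDTA, 0.1 mg/ml BSA, 1mM TCEP, 0.01% Tween-20.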
EPAC2 agonist: EPAC2 (human) agonism | Q8WZA2 | EPAC2 activation, biochemical qHTS; response scale: 100% = 6.5 mM cAMP response | Potency, µM (doses to about 154 µM), most hits filed as activators | hit rate 0.079% among 360,000; also: nearly all actives have a fitted effect of over 50% in size
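Each well held 100 nM EPAC2, 250 nM RAP1B-BODIPY-GDP and 50 uM GDP. Fluorescence, read at 5-min intervals to 30 min, was referenced to a 6.5 mM cAMP positive control.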
EPAC1 antag: antagonists of human EPAC1 | O95398 | EPAC1 GEF assay, Rap1b-BODIPY-GDP exchange fluorescence | Potency, µM (highest dose often 115 µM), most hits filed as inhibitors | hit rate 0.14% among 360,000 | AID 720709; also: nearly all actives have a fitted effect of over 50% in size
Numbers stand for hits. This is a sample that favours compounds with a hit; in the whole collection about 0.45% have one here. Calls follow the shape of the dose curve; as a rule, active = well fitted curve in the direction sought with a large enough effect; inconclusive = small, poorly fitted or top-dose-only effect, or another doubt; inactive = no such curve, though single readings can be large; an effect the other way counts as inactive or inconclusive.

`COc1cccc(CN2CCCN(Cc3ccc(F)cc3)S2(=O)=O)c1` gave USP1 inh inactive.
For CC(=O)C[C@H]1SC[C@@H](C(C)C)N1S(=O)(=O)c1ccc(C)cc1 the results were EPAC1 ag inactive, EPAC2 antagonist 39.8µM, EPAC2 agonist inactive and EPAC1 antag inactive.
O=S(=O)(NCc1ccccc1)c1ccc(Cl)cc1 was read as EPAC1 ag inactive, EPAC2 antagonist inactive, USP1 inh inactive, EPAC2 agonist inactive and EPAC1 antag inactive.
For Cc1ccc(NC(=O)C2CCCN(S(=O)(=O)c3cccs3)C2)c(C)c1 (configuration not stated) the results were USP1 inh inactive.
`CCN1C(=O)/C(=C/C=C2/Sc3ccccc3N2CCO)SC1=S` gave EPAC1 ag inactive, EPAC2 antagonist inactive, USP1 inh inactive, EPAC2 agonist inactive and EPAC1 antag inactive.
`Cc1ccc(-c2cn3nc(-c4ccccc4)c(-c4ccccc4)nc3n2)cc1` gave EPAC1 ag inactive, EPAC2 antagonist inactive, USP1 inh inconclusive, EPAC2 agonist 100µM and EPAC1 antag inactive.
Screening O=S(=O)(Nc1nc(-c2sccc2Cl)cs1)c1cc(Cl)ccc1Cl returned EPAC1 ag inactive, EPAC2 antagonist 50µM, USP1 inh inconclusive, EPAC2 agonist inactive and EPAC1 antag 79µM.
Screening O=C(Nc1ccc(N2CCOCC2)cc1)c1cccc2c(Br)cccc12 returned EPAC1 ag inactive, EPAC2 antagonist inactive, USP1 inh inactive, EPAC2 agonist inactive and EPAC1 antag inactive.
For O=c1c2oc3ccccc3c2n(Cc2cccc(C(F)(F)F)c2)c(=O)n1Cc1ccc2c(c1)OCO2 the results were USP1 inh inactive.
Screening CC(=O)Oc1ccc2c(c1)Oc1cc(OC(C)=O)ccc1C21OC(=O)c2ccccc21 returned EPAC2 antagonist 39.8µM, USP1 inh inactive, EPAC2 agonist inactive and EPAC1 antag inconclusive.
For CCN(CCn1cccn1)Cc1c(C(=O)N2CCCCCCC2)nc2ccc(Cl)cn12 the results were EPAC1 ag inactive, EPAC2 antagonist inactive, USP1 inh inactive, EPAC2 agonist inactive and EPAC1 antag 22.4µM.
`COc1cccc(C2c3[nH]c4ccccc4c3CCN2Cc2ncc[nH]2)c1` (configuration not stated) gave EPAC1 ag inactive, EPAC2 antagonist 50µM, USP1 inh inactive, EPAC2 agonist inactive and EPAC1 antag inactive.
For COCCN=c1scc(-c2ccco2)n1/N=C/c1ccc(O)c(O)c1O the results were EPAC1 ag inactive, EPAC2 antagonist inactive, USP1 inh inconclusive, EPAC2 agonist inactive and EPAC1 antag 17.8µM.
COc1ccc(CNC(=O)CCC2N=C3c4ccccc4N=C(SCc4ccc(F)cc4)N3C2=O)cc1 (configuration not stated) was read as USP1 inh inactive.
`CCOC(=O)c1c(C)nc2sc(C(N)=O)c(N)c2c1-c1ccccc1` gave EPAC1 ag inactive, EPAC2 antagonist inactive, USP1 inh inactive, EPAC2 agonist 7.9µM and EPAC1 antag inactive.
For CCc1ccc(-n2nc(C)c3c(C(=O)Nc4cc(OC)cc(OC)c4)cc(C)nc32)cc1 the results were USP1 inh inactive.
Cc1nc2cc(NC(=O)N3CCN(c4ccccn4)CC3)ccc2o1 was read as EPAC1 ag inactive, EPAC2 antagonist inactive, USP1 inh inactive, EPAC2 agonist inactive and EPAC1 antag inactive.
`CCN(CC)c1ccc(/C=C(/C#N)c2nc3ccc(C)cc3[nH]2)c(OC(C)C)c1` gave EPAC1 ag inconclusive, EPAC2 antagonist inactive, USP1 inh 25µM, EPAC2 agonist inconclusive and EPAC1 antag inactive.
Screening Cc1cccc(N2CCN(C(=O)c3cc4c(=O)[nH]c5ccc(C)cc5c4s3)CC2C)c1 (configuration not stated) returned USP1 inh inactive.
CCOc1ccccc1NC(=O)Cc1csc(COc2cccc(C)c2)n1 was read as USP1 inh inactive.
CCOc1cc(/C=N/Nc2ccc(S(=O)(=O)Nc3ccccc3C(=O)O)cc2[N+](=O)[O-])cc(Cl)c1O was read as EPAC1 ag inactive, EPAC2 antagonist inactive, USP1 inh inconclusive, EPAC2 agonist inactive and EPAC1 antag 50µM.
Screening O=C(O)c1cccc2c1C(=O)c1ccccc1-2 returned EPAC1 ag inactive, EPAC2 antagonist inactive, USP1 inh inactive, EPAC2 agonist inactive and EPAC1 antag inactive.
For C[C@@H](NC(=O)C1(c2ccccc2)CCN(C(=O)OC(C)(C)C)CC1)C(=O)N[C@@H](C(=O)O)c1ccccc1 the results were EPAC1 ag inactive, EPAC2 antagonist inconclusive, USP1 inh inactive, EPAC2 agonist inactive and EPAC1 antag 56.2µM.
Screening O=c1c2[nH]c3ccccc3c2nc(SCc2cccc(F)c2)n1-c1ccccc1 returned USP1 inh inactive.
Cc1nn(C)c(C)c1S(=O)(=O)N(CC(=O)N1CCN(c2ccccc2)CC1)c1ccc(C(C)C)cc1 was read as USP1 inh inactive.
Screening O=C1c2ccccc2C(=O)c2[nH]c(=O)[nH]c21 returned EPAC1 ag inactive, EPAC2 antagonist inactive, USP1 inh 28.2µM, EPAC2 agonist inactive and EPAC1 antag inactive.
For CCCCCCOC(=O)C(C#N)c1nc2ccccc2nc1N1CCCCC1 (configuration not stated) the results were EPAC1 ag 112µM, EPAC2 antagonist inactive, USP1 inh inactive, EPAC2 agonist inactive and EPAC1 antag inactive.
Screening CCCCn1c(N)c(N(CC(C)C)C(=O)C2CCN(S(=O)(=O)c3ccc(C)c(C)c3)CC2)c(=O)[nH]c1=O returned EPAC1 ag inactive, EPAC2 antagonist inactive, USP1 inh inactive, EPAC2 agonist inactive and EPAC1 antag 50µM.
`CCN(CC)C(=O)c1sc2nc(-c3cccs3)cc(-c3ccc(Cl)cc3)c2c1N` gave EPAC1 ag inconclusive, EPAC2 antagonist inactive, USP1 inh 28.2µM, EPAC2 agonist inactive and EPAC1 antag inactive.
CC(C)OP(=O)(OC(C)C)C1(NS(=O)(=O)c2ccc(Cl)cc2)C=C(Cl)C(=O)C(Cl)=C1 was read as EPAC1 ag inactive, EPAC2 antagonist 39.8µM, USP1 inh inactive, EPAC2 agonist inactive and EPAC1 antag inactive.
CCc1cc(=O)oc2cc(C)cc(OCC(=O)N[C@@H](CSCc3ccccc3)C(=O)O)c12 was read as EPAC1 ag inactive, EPAC2 antagonist 56µM, USP1 inh inactive, EPAC2 agonist inactive and EPAC1 antag inactive.
For Cc1ccc(CNC(=O)C2CCN(S(=O)(=O)c3cc(-c4noc(C)n4)ccc3C)CC2)cc1 the results were USP1 inh inactive.

Bioassay records deposited in PubChem BioAssay by National Center for Advancing Translational Sciences (NCATS).
